Results filed as inconclusive are left out. Entries that show only a call come without a potency. Calls of active or inactive are those of the source. The call rests on the fitted dose curve; in most records, active means well fitted curve in the direction sought with a large enough effect; inconclusive means small, poorly fitted or top-dose-only effect, or another doubt; inactive means no such curve, though single readings can be large; an effect the other way counts as inactive or inconclusive.
Tests used:
[1] = SW1088 Cancer Cell Toxicity qHTS against the NCATS CANVASS Library (AID 1347350); further: nearly all actives have a fitted effect of over 75% in size; further: potency means the concentration at half of the fitted maximal effect
How it was run: (§1)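 Viability was assessed by adding CellTiter-Glo reagent to treated cultures and reading luminescence after 15min at room temperature. Treatment lasted 72 h at 37 degrees C/5% CO2, using an 11-point series on 1000 cells/well.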

[2] = U-118MG Cancer Cell Toxicity qHTS against the NCATS CANVASS Library (AID 1347351)
How it was run: as §1

[3] = COV-362 Cancer Cell Toxicity qHTS against the NCATS CANVASS Library (AID 1347352); further: series mostly up to about 38 µM
How it was run: (§2)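 Toxicity was measured as CellTiter-Glo luminescence after 72 h exposure to an 11-point compound series. Compound was added to 1000 cells/well 4 h after seeding.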

[4] = A2780 Cisplatin Sensitive Ovarian Cancer Cell Toxicity qHTS against the NCATS CANVASS Library (AID 1347353); further: nearly all actives have a fitted effect of over 60% in size; further: potency means the concentration at half of the fitted maximal effect
How it was run: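 Cisplatin-sensitive A2780 ovarian cells (750/well) received compound in 11 concentrations, and were incubated 72 h at 37 °C. ATP content was measured by ATPLite luminescence; bortezomib served as control.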

[5] = UWB1.289-WTBRCA1 Cancer Cell Toxicity qHTS against the NCATS CANVASS Library (AID 1347354)
How it was run: as §2

[6] = HEK-293 Cancer Cell Toxicity qHTS against the NCATS CANVASS Library (AID 1347355); further: nearly all actives have a fitted effect of over 65% in size; further: potency means the concentration at half of the fitted maximal effect
How it was run: as §2

[7] = test system: NAD(P)H diaphorase (Clostridium kluyveri); assay: Diaphorse counterscreen qHTS: Assay Interference Panel against the NCATS CANVASS Library (AID 1347362); further: potency means the concentration at half of the fitted maximal effect
How it was run: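 Counterscreen for coupling-enzyme interference: resorufin fluorescence from resazurin/NADH turnover, read after 5 min at room temperature. Compounds were tested over an 11-point series after 15 min dark preincubation with diaphorase in PBS-Tween.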

[8] = SDT Cancer Cell Toxicity qHTS against the NCATS CANVASS Library (AID 1347365); further: nearly all actives have a fitted effect of over 60% in size; further: potency means the concentration at half of the fitted maximal effect
How it was run: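 Cytotoxicity taken from CellTiterGlo ATP luminescence after 72 hr at 37C, 5% CO2. Canine glioma line SDT, 500 cells/well, treated at 11 concentrations; bortezomib dose series as control.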

[9] = G06 Cancer Cell Toxicity qHTS against the NCATS CANVASS Library (AID 1347368); further: nearly all actives have a fitted effect of over 60% in size; further: potency means the concentration at half of the fitted maximal effect
How it was run: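 Viability measured by CellTiterGlo ATP luminescence after 72 hr at 37C, 5% CO2. Canine G06 glioma cells plated at 500/well. Compounds tested as 11-point qHTS titrations.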

[10] = target: Nuclear receptor subfamily 1 group I member 3 (Homo sapiens) (UniProt Q14994); assay: qHTS for Constitutive Androstane Receptor (CAR) Antagonist screened against the NCATS CANVASS Library (AID 1347372); further: potency means the concentration at half of the fitted maximal effect
How it was run: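 Antagonist mode: compound added alongside 50 nM CITCO to HepG2-hCAR-CYP2B6 reporter cells, 24hr at 37C. Viability by CellTiter-Fluor fluorescence, then CAR-driven luciferase by ONE-Glo luminescence.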

[11] = qHTS for Hypoxia signaling pathway (HIF-1) antagonists against the NCATS CANVASS Library (AID 1347374); further: nearly all actives have a fitted effect of over 60% in size; further: potency means the concentration at half of the fitted maximal effect
How it was run: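 Antagonism scored as loss of CoCl2-driven (60 uM stock added) HRE beta-lactamase signal, read by CCF4 FRET at 460/530 nm. Compounds were tested in an 11-point series on ME-180 reporter cells for 17 hrs at 37C, with parallel CellTiter-Glo cytotoxicity.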

[12] = qHTS for Hypoxia signaling pathway (HIF-1) agonists against the NCATS CANVASS Library (AID 1347375)
How it was run: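 Beta-lactamase reporter under HRE control in ME-180 cells; compounds (11-point qHTS series) added after 5 hrs plating, then 17 hrs at 37C. FRET substrate read after 2 hr; same-well CellTiter-Glo luminescence gave viability and normalization.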

[13] = qHTS for H2AX Agonists against the NCATS CANVASS Library (AID 1347378);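 further: phospho-H2AX S139 level in CHO-K1 lysates by TR-FRET emission ratio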; further: potency means the concentration at half of the fitted maximal effect
How it was run: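 Following overnight seeding, CHO-K1 cells are incubated with a concentration series of compound for 3 hr at 37C (final DMSO 0.76%). Cells are then lysed, detection antibodies added, and emission ratio 665/620 nm recorded after 24 hr at room temperature.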

[14] = qHTS for Activators of p53 Stress Response Pathway screened against the NCATS CANVASS Library (AID 1347388)
How it was run: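 Beta-lactamase reporter driven by p53 response elements in HCT-116 cells, read as the 460 nm/530 nm emission ratio after CCF4 loading, following 16 h of exposure to an 11-point series. Cell viability was measured in the same wells by CellTiter-Glo luminescence.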

[15] = qHTS assay for small molecule disruptors of mitochondrial membrane potential screened against the NCATS CANVASS Library (AID 1347389); further: nearly all actives have a fitted effect of over 60% in size; further: potency means the concentration at half of the fitted maximal effect
How it was run: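 Mitochondrial membrane potential in HepG2: 1 h compound treatment (11-point concentration series), 30 min m-MPI dye at 37C, then dual fluorescence of J-aggregates (ex 540/em 590) and monomers (ex 490/em 535); lower red/green ratio indicates depolarization.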

[16] = Secretion counterscreen for inhibitors of the SERCaMP assay screened against the NCATS CANVASS Library (AID 1347390);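 further: light from luciferase secreted into medium read as a measure of general secretion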; further: potency means the concentration at half of the fitted maximal effect
How it was run: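 Counterscreen identifying compounds that disrupt secretion, using SH-SY5Y cells with a constitutively secreted Gaussia luciferase reporter. A 20 h compound exposure (top 77 uM) precedes luminescent detection with coelenterazine.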

[17] = qHTS for activators of Nrf2/ARE signaling pathway screened against the NCATS CANVASS Library (AID 1347391); further: nearly all actives have a fitted effect of over 60% in size; further: potency means the concentration at half of the fitted maximal effect
How it was run: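 Eleven-point qHTS, 16 h treatment of HepG2 cells carrying an ARE-driven beta-lactamase reporter; CCF4 ratio read (405 nm excitation, 460 and 530 nm emission), with CellTiter-Glo ATP luminescence for viability.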

[18] = qHTS for inhibitors of ER calcium dysfunction: SERCaMP assay screened against the NCATS CANVASS Library (AID 1347393); further: nearly all actives have a fitted effect of over 40% in size; further: potency means the concentration at half of the fitted maximal effect
How it was run: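 Thapsigargin-induced ER calcium depletion drives GLuc-SERCaMP secretion from SH-SY5Y cells; compounds given 16 h beforehand were scored by lowered coelenterazine luminescence after 4 h challenge.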

[19] = qHTS for inhibitors of Wild type Zika virus screened against the NCATS CANVASS Library (AID 1347396);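 further: ATP luminescence of surviving cells so rescue from viral cell killing; series mostly up to about 46 µM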
How it was run: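 Using ATP-based luminescence (CellTiter Glo), this screen scores rescue of Vero 766 cells from wild-type Zika killing at 72 h post-infection. Compounds are tested in a concentration series.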

[20] = Redox Reaction Profiling qHTS: Assay Interference Panel against the NCATS CANVASS Library (AID 1347401); further: potency means the concentration at half of the fitted maximal effect
How it was run: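 Redox-cycling liability assessed as DTT-driven conversion of resazurin (5 uM, with 200 uM DTT, HEPES pH 7.3) to fluorescent resorufin. Fluorescence at 525/598 nm measured initially and after 15 min dark incubation.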

Nuclear receptor subfamily 1 group I member 3 (Homo sapiens), sequence (Q14994 whole entry, looked up): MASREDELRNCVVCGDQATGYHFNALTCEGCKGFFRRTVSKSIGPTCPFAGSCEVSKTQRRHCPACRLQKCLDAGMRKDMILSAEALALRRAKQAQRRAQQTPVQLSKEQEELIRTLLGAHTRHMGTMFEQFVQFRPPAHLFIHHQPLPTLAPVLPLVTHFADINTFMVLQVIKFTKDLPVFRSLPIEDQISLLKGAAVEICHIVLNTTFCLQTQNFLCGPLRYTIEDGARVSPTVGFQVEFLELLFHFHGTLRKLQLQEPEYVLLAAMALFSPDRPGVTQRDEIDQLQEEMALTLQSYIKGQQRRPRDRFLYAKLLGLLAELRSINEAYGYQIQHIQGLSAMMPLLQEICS

SMILES	Potency [1]	Potency [2]	Potency [3]	Potency [4]	Potency [5]	Potency [6]	Potency [7]	Potency [8]	Potency [9]	Potency [10]	Potency [11]	Potency [12]	Potency [13]	Potency [14]	Potency [15]	Potency [16]	Potency [17]	Potency [18]	Potency [19]	Potency [20]
C[C@@H]1C(=O)[C@]23CC[C@H]1C[C@]21O[C@H]2C(C)(C)C=CC(=O)[C@]23COC1=O	inactive	inactive	inactive	inactive	inactive	inactive	inactive	inactive	inactive	inactive	inactive	inactive	inactive	inactive	inactive	inactive	inactive	inactive	inactive	inactive
C=C[C@]1(C)CC[C@@H]([C@H](C)C(=O)/C=C/C(C)C)O1	inactive	inactive	inactive	inactive	inactive	inactive	inactive	inactive	inactive	inactive	inactive	inactive	inactive	inactive	inactive	inactive	inactive		inactive	inactive
C/C=C/C(=O)[C@@H](C)C1=CC(=O)C2=C(O[C@@]34CC[C@H](O)C(C)(C)[C@@H]3CC[C@H](C)[C@@]4(C)C2)C1=O	7.49 µM (active)			1.66 µM (active)		2.96 µM (active)	8.61 µM (active)	2.96 µM (active)	3.32 µM (active)	20.9 µM (active)	2.11 µM (active)		15.4 µM (active)		16.6 µM (active)	17.2 µM (active)	1.86 µM (active)			inactive
O=C1C[C@@H](c2ccc(O)c(-c3c(O)cc(O)c4c3O[C@H](c3ccc(O)cc3)CC4=O)c2)Oc2cc(O)cc(O)c21	inactive	inactive	inactive	inactive	inactive	inactive	inactive	inactive	inactive	inactive	inactive	inactive	inactive	inactive	inactive	inactive		inactive	inactive	inactive
Oc1ccc(C2c3c(O)cc(O)cc3[C@@H]3C(c4ccc(O)cc4)c4c(O)cc(O)cc4[C@H]23)cc1 (stereo partly specified)	inactive	inactive	inactive		inactive	inactive	inactive	inactive	inactive	inactive	inactive	inactive	inactive			inactive	inactive	inactive	inactive	inactive
CC(=O)NC[C@@H]1O[C@H](CC/C=C(C)/C(C)=C/C=O)[C@H](C)C[C@H]1O	inactive	inactive	inactive		inactive	inactive	inactive		inactive	inactive	inactive	inactive	inactive	inactive	inactive			34.3 µM (active)	inactive	inactive
C=C1C[C@@]23C=CC(=O)[C@@](C)(CCC(=O)Nc4c(O)ccc(C(=O)O)c4O)C2C[C@@H]1C(O)C3 (stereo partly specified)	inactive	inactive	inactive	inactive	inactive	inactive		inactive	inactive	inactive	inactive	inactive	inactive	inactive	inactive	inactive	inactive	inactive	inactive	
C=C(NC(=O)c1csc(-c2nc3c(cc2O)-c2nc(cs2)C(=O)NC(C(C)O)C(=O)N/C(=C(\C)O)c2nc(cs2)C(=O)NC2c4nc(cs4)C(=O)NC(COC(=O)c4c5c6c(cccc6n4O)COC(=O)[C@@H](OC4C[C@](C)(O)[C@H](N(C)C)[C@H](C)O4)C2OC5)c2nc-3cs2)n1)C(N)=O (stereo partly specified)	inactive	inactive	inactive	inactive	inactive		inactive			inactive	inactive		inactive				inactive		inactive	
COc1ccc(CCCc2cc(O)c(OC)c(O)c2)c(O)c1O	inactive	inactive	inactive	inactive	inactive		21.6 µM (active)	0.166 µM (active)	0.0148 µM (active)	inactive	inactive	inactive	inactive	inactive		inactive			inactive	21.5 µM (active)
C[C@@H]1O[C@@H](O[C@@H]2[C@@H](O)[C@H](O[C@@H]3[C@@H](O)[C@@H](O)C(O[C@H]4[C@H](OC(=O)[C@]56CCC(C)(C)C[C@H]5C5=CCC7[C@@]8(C)C[C@H](O)[C@H](O[C@@H]9C[C@H](CO)[C@@H](O)[C@H](O)[C@H]9O)[C@@](C)(CO)C8[C@H](O)C[C@@]7(C)[C@]5(C)CC6)OC[C@H](O)[C@@H]4O)O[C@H]3C)OC[C@H]2O)[C@H](O)[C@H](O)[C@H]1O (stereo partly specified)	inactive	inactive	inactive	inactive	inactive	inactive	inactive	inactive		inactive	inactive	inactive	inactive	inactive	inactive	inactive	inactive	inactive	inactive	inactive
COc1c(O)cc2oc(-c3ccccc3)cc(=O)c2c1O	inactive	inactive	inactive	20.9 µM (active)	inactive	inactive	inactive	inactive	inactive	inactive	9.41 µM (active)	inactive	inactive	inactive		inactive	13.2 µM (active)	34.3 µM (active)		inactive
